Results as given in PubChem BioAssay AID1159580 (chemical genetic matrix, 2015).
In all, about 5,500 compounds went through this assay and about 2,000 (36%) were called active. About 18% were inconclusive and are not listed. No stated cut-off is given here; in the data, active means normalized growth mostly below about 0.91 (no sharp cut-off); inconclusive means no clear call, values can overlap the other calls; inactive means mostly above about 0.92. The list shows a part of the results.

Test: chemical genetic growth profiling, strain panel (AID 1159580);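 further: tested at 20 µM; growth read once vehicle control cultures reached saturation at 30 °C; 1 = growth at the plate median or of vehicle wells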
Conditions: growth OD
[1] = S. cerevisiae deletion strains, locus YBR021W, strain FUR4, stronger effect = lower value
[2] = S. cerevisiae deletion strains, locus YBR229C, strain ROT2, stronger effect = lower value
[3] = S. cerevisiae deletion strains, locus YCL029C, strain bik1, stronger effect = lower value
[4] = S. cerevisiae deletion strains, locus YDL035C, strain GPR1, stronger effect = lower value
[5] = S. cerevisiae deletion strains, locus YDL074C, strain BRE1, stronger effect = lower value
[6] = S. cerevisiae deletion strains, locus YDL101C, strain DUN1, stronger effect = lower value
[7] = S. cerevisiae deletion strains, locus YDL185W, strain tfp1, stronger effect = lower value
[8] = S. cerevisiae deletion strains, locus YDL192W, strain arf1, stronger effect = lower value
[9] = S. cerevisiae deletion strains, locus YDR101C, strain arx1, stronger effect = lower value
[10] = S. cerevisiae deletion strains, locus YDR150W, strain NUM1, stronger effect = lower value
[11] = S. cerevisiae deletion strains, locus YDR162C, strain NBP2, stronger effect = lower value
[12] = S. cerevisiae deletion strains, locus YDR318W, strain mcm21, stronger effect = lower value
[13] = S. cerevisiae deletion strains, locus YDR388W, stronger effect = lower value
[14] = S. cerevisiae deletion strains, locus YDR502C, strain sam2, stronger effect = lower value
[15] = S. cerevisiae deletion strains, locus YEL061C, strain CIN8, stronger effect = lower value
[16] = S. cerevisiae deletion strains, locus YER110C, stronger effect = lower value
[17] = S. cerevisiae deletion strains, locus YER155C, strain BEM2, stronger effect = lower value
[18] = S. cerevisiae deletion strains, locus YER167W, strain BCK2, stronger effect = lower value
[19] = S. cerevisiae deletion strains, locus YGL078C, strain dbp3, stronger effect = lower value
[20] = S. cerevisiae deletion strains, locus YGL086W, strain mad1, stronger effect = lower value
[21] = S. cerevisiae deletion strains, locus YGL248W, strain PDE1, stronger effect = lower value
[22] = S. cerevisiae deletion strains, locus YGR135W, strain pre9, stronger effect = lower value
[23] = S. cerevisiae deletion strains, locus YGR252W, strain gcn5, stronger effect = lower value
[24] = S. cerevisiae deletion strains, locus YHR030C, strain SLT2, stronger effect = lower value
[25] = S. cerevisiae deletion strains, locus YHR079C, strain IRE1 (second series), stronger effect = lower value
[26] = S. cerevisiae deletion strains, locus YHR094C, strain hxt1, stronger effect = lower value
[27] = S. cerevisiae deletion strains, locus YHR129C, strain ARP1, stronger effect = lower value
[28] = S. cerevisiae deletion strains, locus YHR200W, strain rpn10, stronger effect = lower value
[29] = S. cerevisiae deletion strains, locus YIL066C, strain RNR3, stronger effect = lower value
[30] = S. cerevisiae deletion strains, locus YIL073C, strain SPO22, stronger effect = lower value
[31] = S. cerevisiae deletion strains, locus YIL125W, strain kgd1, stronger effect = lower value
[32] = S. cerevisiae deletion strains, locus YIR030C, strain dcg1, stronger effect = lower value
[33] = S. cerevisiae deletion strains, locus YJL095W, strain BCK1, stronger effect = lower value
[34] = S. cerevisiae deletion strains, locus YJL134W, strain LCB3, stronger effect = lower value
[35] = S. cerevisiae deletion strains, locus YJL168C, strain set2, stronger effect = lower value
[36] = S. cerevisiae deletion strains, locus YJL187C, strain SWE1 (second series), stronger effect = lower value
[37] = S. cerevisiae deletion strains, locus YJR043C, strain POL32, stronger effect = lower value
[38] = S. cerevisiae deletion strains, locus YKL009W, strain mrt4, stronger effect = lower value
[39] = S. cerevisiae deletion strains, locus YKL068W, stronger effect = lower value
[40] = S. cerevisiae deletion strains, locus YKL085W, strain MDH1 (second series), stronger effect = lower value
[41] = S. cerevisiae deletion strains, locus YKL085W, strain MDH1, stronger effect = lower value
[42] = S. cerevisiae deletion strains, locus YKL190W, strain CNB1, stronger effect = lower value
[43] = S. cerevisiae deletion strains, locus YKR001C, strain vps1, stronger effect = lower value
[44] = S. cerevisiae deletion strains, locus YLR039C, strain RIC1, stronger effect = lower value
[45] = S. cerevisiae deletion strains, locus YLR058C, strain SHM2, stronger effect = lower value
[46] = S. cerevisiae deletion strains, locus YLR102C, strain apc9, stronger effect = lower value
[47] = S. cerevisiae deletion strains, locus YLR268W, strain sec22, stronger effect = lower value
[48] = S. cerevisiae deletion strains, locus YLR330W, strain CHS5, stronger effect = lower value
[49] = S. cerevisiae deletion strains, locus YLR371W, strain rom2, stronger effect = lower value
[50] = S. cerevisiae deletion strains, locus YLR418C, strain cdc73, stronger effect = lower value
[51] = S. cerevisiae deletion strains, locus YML016C, strain PPZ1, stronger effect = lower value
[52] = S. cerevisiae deletion strains, locus YML032C, strain rad52, stronger effect = lower value
[53] = S. cerevisiae deletion strains, locus YML124C, strain tub3, stronger effect = lower value
[54] = S. cerevisiae deletion strains, locus YMR078C, strain ctf18, stronger effect = lower value
[55] = S. cerevisiae deletion strains, locus YMR223W, strain ubp8, stronger effect = lower value
[56] = S. cerevisiae deletion strains, locus YMR263W, strain SAP30, stronger effect = lower value
[57] = S. cerevisiae deletion strains, locus YMR307W, strain GAS1, stronger effect = lower value
[58] = S. cerevisiae deletion strains, locus YNL067W, strain RPL9B, stronger effect = lower value
[59] = S. cerevisiae deletion strains, locus YNL153C, strain GIM3, stronger effect = lower value
[60] = S. cerevisiae deletion strains, locus YNL233W, strain BNI4, stronger effect = lower value
[61] = S. cerevisiae deletion strains, locus YNL250W, strain rad50, stronger effect = lower value
[62] = S. cerevisiae deletion strains, locus YNL271C, strain bni1, stronger effect = lower value
[63] = S. cerevisiae deletion strains, locus YNL298W, strain CLA4, stronger effect = lower value
[64] = S. cerevisiae deletion strains, locus YNL307C, strain MCK1, stronger effect = lower value
[65] = S. cerevisiae deletion strains, locus YNR052C, strain pop2, stronger effect = lower value
[66] = S. cerevisiae deletion strains, locus YOL012C, strain htz1
[67] = S. cerevisiae deletion strains, locus YOL147C, strain pex11, stronger effect = lower value
[68] = S. cerevisiae deletion strains, locus YOR061W, strain CKA2, stronger effect = lower value
[69] = S. cerevisiae deletion strains, locus YOR069W, strain VPS5, stronger effect = lower value
[70] = S. cerevisiae deletion strains, locus YOR136W, strain idh2, stronger effect = lower value
[71] = S. cerevisiae deletion strains, locus YOR144C, strain elg1, stronger effect = lower value
[72] = S. cerevisiae deletion strains, locus YOR184W, strain ser1, stronger effect = lower value
[73] = S. cerevisiae deletion strains, locus YOR316C, strain cot1, stronger effect = lower value
[74] = S. cerevisiae deletion strains, locus YPR119W, strain clb2, stronger effect = lower value
[75] = S. cerevisiae deletion strains, locus YPR141C, strain kar3, stronger effect = lower value
[76] = S. cerevisiae deletion strains, locus YPR163C, strain tif3, stronger effect = lower value
[77] = S. cerevisiae deletion strains, locus YPR167C, strain met16, stronger effect = lower value
[78] = S. cerevisiae deletion strains, strain wtn01, stronger effect = lower value
[79] = S. cerevisiae strains, strain wild type, stronger effect = lower value

Measured: normalized growth

CC(=O)OCC(=O)[C@@]1(O)CCC2C3CC[C@@H]4C[C@H](OC(C)=O)CC[C@]4(C)C3C(=O)C[C@@]21C (stereo not given in full)
inactive: [1] 0.972 | [2] 0.997 | [3] 1.03 | [4] 0.989 | [5] 0.993 | [6] 1.01 | [7] 1.02 | [8] 1.01 | [9] 1.01 | [10] 0.994 | [11] 0.987 | [12] 1 | [13] 1.01 | [14] 1 | [15] 0.971 | [16] 1.01 | [17] 0.994 | [18] 0.961 | [19] 1 | [20] 1.01 | [21] 1.01 | [22] 1 | [23] 0.991 | [24] 1 | [25] 1.01 | [26] 1.01 | [27] 0.996 | [28] 1.02 | [29] 1 | [30] 1.05 | [31] 1 | [32] 0.999 | [33] 1 | [34] 1 | [35] 1.01 | [36] 0.999 | [37] 0.995 | [38] 0.988 | [39] 1.01 | [40] 1.01 | [41] 1.01 | [42] 0.997 | [43] 1.01 | [44] 1.02 | [45] 0.993 | [46] 1.01 | S. cerevisiae deletion strains, locus YLR262C, strain YPT6, stronger effect = lower value 1.03 | [47] 1.03 | [48] 1 | S. cerevisiae deletion strains, locus YLR342W, strain FKS1 (second series), stronger effect = lower value 1.01 | [49] 1 | [50] 1.01 | [51] 1.01 | [52] 1 | [53] 1.01 | [54] 1.02 | [55] 1.02 | [56] 0.995 | [57] 0.99 | [58] 1 | [59] 1 | [60] 0.995 | [61] 1.02 | [62] 1.01 | [63] 1.01 | [64] 1.02 | S. cerevisiae deletion strains, locus YNL322C, strain KRE1, stronger effect = lower value 0.998 | [65] 1.01 | [66] 1 | [67] 1.01 | [68] 1.01 | [69] 0.996 | [70] 1.02 | [71] 1.02 | [72] 1.01 | [73] 1.01 | [74] 1 | [75] 1.02 | [76] 1.02 | [77] 1.02 | [78] 1.02 | [79] 0.986

CC(=O)O[C@H]1CC[C@]2(C)C3CC[C@@]4(C)C(CC5O[C@@]6(CCC(C)CO6)[C@@H](C)C54)C3CC[C@H]2C1 (stereo not given in full)
inactive: S. cerevisiae deletion strains, locus YAL013W, strain DEP1, stronger effect = lower value 0.995 | [1] 1 | [2] 0.986 | [3] 0.98 | [4] 1.02 | [5] 1.01 | [6] 0.98 | S. cerevisiae deletion strains, locus YDL134C, strain PPH21, stronger effect = lower value 0.988 | [7] 0.972 | [8] 0.987 | [9] 0.983 | [10] 1 | [11] 1.02 | [12] 0.975 | [13] 0.973 | [14] 0.974 | [15] 0.997 | [16] 0.976 | [17] 0.984 | [18] 0.995 | [19] 0.971 | [20] 0.988 | [21] 0.984 | [22] 0.948 | [23] 0.92 | [24] 0.978 | [25] 0.977 | [26] 0.969 | [27] 0.991 | [28] 0.973 | [29] 0.993 | [30] 0.985 | [31] 0.982 | [32] 0.975 | [33] 0.977 | [34] 0.987 | [35] 0.979 | [36] 0.977 | [37] 1.02 | S. cerevisiae deletion strains, locus YJR075W, strain HOC1, stronger effect = lower value 0.983 | [38] 1.04 | [39] 0.979 | [40] 1.01 | [41] 1.01 | [42] 0.999 | [43] 0.971 | [44] 1.07 | [45] 0.989 | [46] 0.979 | [47] 0.987 | [48] 0.986 | [49] 0.991 | [50] 0.976 | [51] 0.989 | [52] 0.977 | [53] 0.994 | [54] 0.969 | [55] 0.969 | [56] 0.991 | [57] 1.09 | [58] 0.983 | [59] 0.977 | [60] 1.01 | [61] 0.965 | [62] 0.982 | [63] 0.971 | [64] 0.982 | [65] 0.953 | S. cerevisiae deletion strains, locus YOL006C, strain TOP1, stronger effect = lower value 1.06 | [66] 1.12 | [67] 0.98 | [68] 1 | [69] 0.98 | [70] 0.968 | [71] 0.972 | [72] 1.02 | [73] 0.977 | [74] 0.968 | [75] 0.974 | [76] 0.977 | [77] 0.979 | [78] 1 | [79] 1.02
